# Source: the supplement of paper PMC11219838
# Tested on: Ditylenchus dipsaci
# Test: proportion of mobile D. dipsaci (mixed stage) relative to DMSO control (fraction of DMSO control); higher = more viable, less nematicidal, active = 0.86 or less; extreme values may be limits of the assay
# Details: 60 µM; 5 days; temperature: 20 °C
# In short: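 The worms, D. dipsaci raised on pea plants in Gamborg B-5 agar, were recovered through a filter funnel into water. Each well of a 96-well plate then held about 20 of them in distilled water plus pinned compound at 60 µM final (0.6% v/v DMSO), and the sealed plates were shaken at 200 rpm at 20 °C for 5 days. Following addition of 2 µL 1 M NaOH, mobile worms were counted by microscopy, and mobility was expressed against DMSO controls as the average of two biological replicates.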
row,Compound,proportion of mobile D. dipsaci
1,CNC(=O)O/N=C(\SC)C(=O)N(C)C [oxamyl],1 (inactive)
2,O=C(NCCc1ncc(C(F)(F)F)cc1Cl)c1ccccc1C(F)(F)F [fluopyram],0 (active)
3,CC[C@H](C)[C@H]1O[C@]2(C=C[C@@H]1C)C[C@@H]1C[C@@H](C/C=C(\C)[C@@H](O[C@H]3C[C@H](OC)[C@@H](O[C@H]4C[C@H](OC)[C@@H](O)[C@H](C)O4)[C@H](C)O3)[C@@H](C)/C=C/C=C3\CO[C@@H]4[C@H](O)C(C)=C[C@@H](C(=O)O1)[C@]34O)O2.CO[C@H]1C[C@H](O[C@H]2[C@H](C)O[C@@H](O[C@@H]3/C(C)=C/C[C@@H]4C[C@@H](C[C@]5(C=C[C@H](C)[C@@H](C(C)C)O5)O4)OC(=O)[C@@H]4C=C(C)[C@@H](O)[C@H]5OC/C(=C\C=C\[C@@H]3C)[C@]54O)C[C@@H]2OC)O[C@@H](C)[C@@H]1O [abamectin],0.727 (active)
4,CC(C)NC(=O)N1CC(=O)N(c2cc(Cl)cc(Cl)c2)C1=O [iprodione],1 (inactive)

# Tested on: Caenorhabditis elegans L1 (N2)
# Test: survival and reproduction score of C. elegans L1 (0: 0-10 living worms, 1: 11-20, 2: 21-50, 3: >50, 4: overgrown) (score 0-4); higher = more worms, less nematicidal, active = 1 or less; extreme values may be limits of the assay
# Details: 60 µM; 6 days; temperature: 20 °C
# In short: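 Each 96-well well received about 20 synchronized N2 L1 worms of C. elegans, E. coli HB101 and liquid NGM, plus compound pinned to 60 µM final (0.6% v/v DMSO). Sealed plates were incubated with shaking at 200 rpm, 20 °C, for 6 days. Survival and reproduction were rated under a dissection microscope as an ordinal score of living worms per well, averaged across biological replicates. The scale spanned 0 (0–10 worms) to 4 (overgrown, starved), and there were two replicates.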
row,Compound,survival and reproduction score
1,CC(C)c1ccc(NC(=O)CSc2nnc(-c3ccc(Br)cc3)o2)cc1,4 (inactive)
2,O=C(CSc1nnc(-c2ccncc2)o1)Nc1cc(C(F)(F)F)ccc1Cl,4 (inactive)
3,Clc1ccc(-c2nc(-c3ccccc3Br)no2)cc1,3.5 (inactive)
4,c1ccc(COc2cccc(-c3nc(-c4ccncc4)no3)c2)cc1,4 (inactive)
5,O=C(CSc1nnc(-c2ccccc2)o1)Nc1cc(C(F)(F)F)ccc1Cl,4 (inactive)
6,Cc1ccc(-c2noc(-c3ccccc3C(=O)N3CCC(C)CC3)n2)cc1,4 (inactive)
7,CNC(=O)c1ccccc1-c1nc(-c2ccc(F)cc2)no1,4 (inactive)
8,CNC(=O)O/N=C(\SC)C(=O)N(C)C [oxamyl],4 (inactive)
9,Cc1ccc(C)c(-c2nc(-c3ccncc3)no2)c1,0 (active)
10,COc1ccc(-c2nc(-c3ccc(Cl)cc3)no2)cc1,4 (inactive)
11,Fc1ccc(OCc2nc(-c3ccccc3)no2)cc1,3.5 (inactive)
12,Cc1ccc(-c2nc(-c3cccnc3)no2)c(C)c1,0 (active)
13,CCn1cc(C(=O)CSc2nnc(-c3ccccc3)o2)c2ccccc21,4 (inactive)
14,C=CCOc1cccc(-c2nc(-c3cccnc3)no2)c1,0 (active)
15,Fc1ccccc1-c1nc(-c2ccccc2)no1,0 (active)
16,COc1ccc(-c2noc(COc3ccccc3)n2)cc1,0 (active)
17,COc1ccc(Cl)cc1NC(=O)CSc1nnc(-c2ccc(Br)cc2)o1,4 (inactive)
18,c1ccc(OCc2nc(-c3cccs3)no2)cc1,0 (active)
19,Clc1cc(Br)ccc1OCc1nc(-c2ccccc2)no1,4 (inactive)
20,Cc1ccc(-c2nc(-c3ccccc3Cl)no2)cc1,4 (inactive)

row,Compound,survival and reproduction score
1,Cc1ccc(OCc2nc(-c3ccc(Cl)cc3)no2)cc1,4 (inactive)
2,O=C(CSc1nnc(-c2ccccc2)o1)c1ccc(Br)cc1,4 (inactive)
3,Cc1cc(OCc2nc(-c3ccncc3)no2)ccc1Cl,4 (inactive)
4,O=C(NCCc1ncc(C(F)(F)F)cc1Cl)c1ccccc1C(F)(F)F [fluopyram],0 (active)
5,O=C(CSc1nnc(-c2ccc(Br)cc2)o1)Nc1cccc2ccccc12,4 (inactive)
6,Cn1c(SCc2nc(-c3ccc(Br)cc3)no2)nnc1-c1ccco1,4 (inactive)
7,c1ccc(-c2noc(COc3cccc4ccccc34)n2)nc1,4 (inactive)
8,Cc1ccc(-c2nc(-c3ccccc3)no2)cc1,0.5 (active)
9,O=C(CSc1nnc(-c2cccc(Br)c2)o1)NC1CCCCC1,4 (inactive)
10,COc1ccc(-c2noc(-c3cccc(C)c3)n2)cc1,0 (active)
11,COc1ccccc1-c1noc(-c2ccc(C(C)(C)C)cc2)n1,4 (inactive)
12,N#Cc1ccccc1CSc1nnc(-c2ccccc2)o1,4 (inactive)
13,COc1ccc(-c2nnc(SCC(=O)Nc3c(F)cc(F)cc3Br)o2)cc1,4 (inactive)
14,COc1cccc(-c2noc(COc3cccc(C)c3C)n2)c1,2 (inactive)
15,Brc1cccc(-c2noc(-c3ccc4c(c3)OCO4)n2)c1,4 (inactive)
16,Cc1ccc(-c2noc(-c3cccc(Br)c3)n2)cc1,4 (inactive)
17,CC[C@H](C)[C@H]1O[C@]2(C=C[C@@H]1C)C[C@@H]1C[C@@H](C/C=C(\C)[C@@H](O[C@H]3C[C@H](OC)[C@@H](O[C@H]4C[C@H](OC)[C@@H](O)[C@H](C)O4)[C@H](C)O3)[C@@H](C)/C=C/C=C3\CO[C@@H]4[C@H](O)C(C)=C[C@@H](C(=O)O1)[C@]34O)O2.CO[C@H]1C[C@H](O[C@H]2[C@H](C)O[C@@H](O[C@@H]3/C(C)=C/C[C@@H]4C[C@@H](C[C@]5(C=C[C@H](C)[C@@H](C(C)C)O5)O4)OC(=O)[C@@H]4C=C(C)[C@@H](O)[C@H]5OC/C(=C\C=C\[C@@H]3C)[C@]54O)C[C@@H]2OC)O[C@@H](C)[C@@H]1O [abamectin],0 (active)
18,Cc1ccc(-c2noc(-c3ccc4c(c3)OCCO4)n2)cc1,4 (inactive)
19,CC(C)NC(=O)N1CC(=O)N(c2cc(Cl)cc(Cl)c2)C1=O [iprodione],4 (inactive)
